Format in all cases: functional
For assay [1], the system named is Plasmodium falciparum. Description: GSK_TCMDC: Inhibition of Plasmodium falciparum 3D7 in whole red blood cells, using parasite LDH activity as an index of growth. Test compounds present at 2uM.
Assay [2] deals with Plasmodium falciparum. The assay is described as follows: GSK_TCMDC: Inhibition of Plasmodium falciparum Dd2 in whole red blood cells, using parasite LDH activity as an index of growth. Test compounds present at 2uM.
Assay [3] deals with HepG2. Description: GSK_TCMDC: Percent inhibition of human HepG2 cell line. Test compounds present at 10uM.

For orientation: Inhibition means how much of the control response was suppressed. Lower therefore signals little suppression.

`Cc1[nH]c2ccccc2c1C1CCN(CCCCNC(=O)c2ccc(-c3ccc(C#N)cc3)cc2)CC1`: the Inhibition is on record as 100% in assay [1], 97% in assay [2] and 19% in assay [3].
For `CN1CCN(c2ccc(-c3cccc(NC(=O)c4cccc(Cl)c4)c3)nn2)CC1` the same measures were 94%, 37% and 5%.
As to `CN(CCc1ccccc1)c1ncc(-c2cccc(CNCCC3CCCN3C)c2)cn1` (stereo not drawn), the Inhibition stood at 92% in assay [1], 98% in assay [2] and 99% in assay [3].
Take `O=C(O)C(F)(F)F.O=C(c1ccccc1)N(Cc1ccccc1-c1ccc(CNCCc2ccccc2)cc1)C1CCN(Cc2ccccc2)CC1`: the Inhibition came to 95% in assay [1], 69% in assay [2] and 95% in assay [3].
For `COC(=O)C1=C(C)NC2=C(C(=O)CC(c3ccc(OC)c(OC)c3)C2)C1c1cccc(O)c1` (stereo not drawn), the Inhibition in assay [1] is recorded as 99%; in assay [2], 69%; in assay [3], 2%.
As to `COc1ccc(CCn2c(=N)c(C(=O)NCc3ccccc3)cc3c(=O)n4cccc(C)c4nc32)cc1`, the Inhibition is recorded as 100% in assay [1], 37% in assay [2] and 29% in assay [3].
As to `CCOc1ccc(C(=O)Nc2ccc(-c3nc4ccccc4[nH]3)cc2)cc1[N+](=O)[O-]`, the Inhibition in assay [1] was found to be 100%; in assay [2], 70%; in assay [3], 22%.
In the case of `O=C(/C=C/c1ccc(Cl)c(Cl)c1)NCCCCCN1CCCN(C(=S)Nc2cccc(Cl)c2)CC1`, the figures for the Inhibition in assay [1], in assay [2] and in assay [3] were 93%, 7% and 19%, respectively.
For the compound `Cc1cccc2nc(-c3ccc(-c4cccc(CN5CC(C)OC(C)C5)c4)s3)[nH]c12.O=C(O)C(F)(F)F` (stereo not drawn), the results for the Inhibition in assay [1], in assay [2] and in assay [3] were 98%, 79% and 6%, respectively.
For the compound `O=C(NCCCCN1CCC(c2ccc3c(c2OCCN2CCCC2)CCCC3)CC1)c1ccc(-c2ccc(C(F)(F)F)cc2)cc1`, the results for the Inhibition in assay [1], in assay [2] and in assay [3] were 100%, 81% and 25%, respectively.
Consider `O=C(/C=C/c1ccc(C(F)(F)F)cc1)NCCCCCN1CCCN(C(=O)Nc2ccc(Cl)cc2)CC1`, for which the Inhibition was 99% in assay [1], 0% in assay [2] and 28% in assay [3].
In the case of `COc1ccc(NC(=O)/C=C/c2ccccc2Cl)cc1OCCN1CCC(Cc2cc3ccccc3[nH]2)CC1.Cl`, the Inhibition in assay [1] is listed as 92%; in assay [2] it was 8%; in assay [3], 56%.
In the case of `Cc1cc(N[C@@H](CC(C)C)C(=O)NCc2cccc(F)c2)nc(NCCc2ccc(F)cc2)n1.O=C(O)C(F)(F)F`, the figures for the Inhibition in assay [1], in assay [2] and in assay [3] were 90%, 6% and 0%, respectively.
As to `O=C(N[C@@H](CC1CCCCC1)C(=O)NC1CCCCC1)c1ccc(O)c(-c2cccc(C(F)(F)F)c2)c1`, the Inhibition in assay [1] is reported as 100%; in assay [2] it was 95%; in assay [3], 0%.
`CC1CCN(Cc2cccc(C(=O)NCc3ccc(F)c(-c4cccc(CN5CCN[C@@H](C)C5)c4)c3)c2)CC1.O=C(O)C(F)(F)F`: the Inhibition in assay [1] came out at 91%; in assay [2], 64%; in assay [3], 26%.
`COc1cc(CN2CCC(NC(=O)[C@H](Cc3ccccc3)NC(=O)Nc3ccc(Oc4ccccc4)cc3)C2)ccc1O` (stereo partly drawn): the Inhibition in assay [1] amounted to 92%; in assay [2], 0%; in assay [3], 10%.
For the compound `O=C(O)C(F)(F)F.O=S(=O)(NCCN1CCCC1)c1ccc(-c2cccc(CNCc3ccc(F)cc3)c2)cc1`, the figures for the Inhibition in assay [1], in assay [2] and in assay [3] were 100%, 41% and 76%, respectively.
Take `COc1cc2nc(NCCc3cccc(Cl)c3)nc(NCc3ccccc3)c2cc1OC`: the figures for the Inhibition in assay [1], in assay [2] and in assay [3] were 100%, 100% and 97%, respectively.
Consider `Cl.O=c1cc(NCCCNCc2ccc(Cl)c(Cl)c2)[nH]c2ccc(Oc3ccccc3)cc12`, for which the Inhibition was determined as 92% in assay [1], 29% in assay [2] and 1% in assay [3].
Consider `Cc1cccc2nc(-c3ccc(-c4ccc(CNCCNC(=O)c5ccnn5C)cc4)s3)[nH]c12.O=C(O)C(F)(F)F`, for which the figures for the Inhibition in assay [1], in assay [2] and in assay [3] were 100%, 97% and 20%, respectively.
Consider `O=[N+]([O-])c1ccc(Nc2nc(NCc3ccccc3)nc(N/N=C/c3ccccc3[N+](=O)[O-])n2)cc1`, for which the values for the Inhibition in assay [1], in assay [2] and in assay [3] were 100%, 99% and 18%, respectively.
With `O=C(NCc1cccc(C(F)(F)F)c1)c1ccc(CNC(=O)c2ccc(O)c(-c3ccc(Cl)c(Cl)c3)c2)cc1`, the Inhibition in assay [1] stood at 92%; in assay [2], 15%; in assay [3], 7%.
With `CN1CCN(c2ccc(Cl)cc2NC(=O)C2COc3ccccc3O2)CC1` (stereo not drawn), the Inhibition stood at 99% in assay [1], 44% in assay [2] and 2% in assay [3].
As for `O=C(NC1CCCCC1)N(Cc1ccccc1-c1ccc(CNCCc2ccccc2)cc1)C1CCN(Cc2ccccc2)CC1.O=C(O)C(F)(F)F`, the Inhibition in assay [1] came out at 90%; in assay [2], 92%; in assay [3], 96%.
With `Cc1cc(NCCc2ccccc2)nc(N/C(=N/CC(=O)OC(C)(C)C)Nc2ccc(C(F)(F)F)cc2)n1.I`, the Inhibition in assay [1] is listed as 100%; in assay [2], 97%; in assay [3], 23%.
Turning to `Cc1cc(=O)c2cc(Oc3ccc(OC(F)(F)F)cc3)ccc2[nH]1`, the Inhibition came out at 86% in assay [1], 71% in assay [2] and 20% in assay [3].

These data come from ChEMBL document CHEMBL1157539, “Thousands of chemical starting points for antimalarial lead identification” (Nature, 2010).
